Compound activity as filed in PubChem BioAssay.
An excerpt weighted towards active compounds, which were near 10% of everything screened.
HP1b binding inh: inhibitors of HP1-beta chromodomain binding to methylated histone tails; P83916; AlphaScreen HP1-beta / biotin-H3K9me3 peptide binding; Potency, µM (series often up to 114 µM), without a hit: top-dose activity change, negative = inhibition, usual class: inhibitors; actives 0.56% (n = 390,000); AID 540317; further: nearly all actives have a fitted effect of over 70% in size
Target sequence (P83916 whole entry, looked up): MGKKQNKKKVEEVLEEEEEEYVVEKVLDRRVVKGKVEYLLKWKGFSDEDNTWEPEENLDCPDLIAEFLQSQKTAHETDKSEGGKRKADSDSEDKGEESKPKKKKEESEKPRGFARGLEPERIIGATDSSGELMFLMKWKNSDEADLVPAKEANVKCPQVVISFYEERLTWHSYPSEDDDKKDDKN
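Compound inhibition of the preformed complex between 50 nM HP1-beta and 50 nM biotinylated H3K9me3 peptide was read by AlphaScreen. Buffer was PBS pH 7.4 with 0.01% Tween-20. Incubations ran 30 min at room temperature, with 10 ug/mL donor/acceptor beads.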
GLS inh: inhibitors of human glutaminase (GLS) | O94925 | GLS enzymatic activity, qHTS titration | Potency, µM (titrated, usually from 45.5 µM), without a hit: top-dose activity change, negative = inhibition, actives largely listed as inhibitors | actives 0.21% (n = 410,000); further: on the % scale 0 is the no-effect control and ±100 the full control effect
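Coupled fluorescence readout: glutamate oxidase/HRP/Amplex Red detect glutamate formed by hKGA from L-glutamine (1 mM solution added). Buffer 45 mM KH2PO4 pH 8.2, 0.02% Tween-20; reads at t0 and 30 min RT.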
JMJD2A Tudor: blocks the human JMJD2A Tudor domain; AID 504339; actives 4.4% (n = 390,000); O75164; AlphaScreen JMJD2A-Tudor / H3K4me3 peptide binding; Potency, µM (top dose mostly 114 µM), for inactives: top-dose activity change, negative = inhibition, hits mostly inhibitors; further: on the % scale 0 is the no-effect control and ±100 the full control effect; nearly all actives have a fitted effect of over 50% in size
G9a block: inhibitors of human histone lysine methyltransferase G9a | G9a H3K9 monomethylation, AlphaScreen, 2 h | Potency, µM (series often up to 102 µM), for the others: at the top dose activity, negative = inhibition, most hits filed as inhibitors | actives 8.8% (n = 350,000) | AID 504332; further: on the % scale 0 is the no-effect control and ±100 the full control effect; nearly all actives have a fitted effect of over 75% in size
Target sequence (Q96KQ7 913-1193 limits assumed): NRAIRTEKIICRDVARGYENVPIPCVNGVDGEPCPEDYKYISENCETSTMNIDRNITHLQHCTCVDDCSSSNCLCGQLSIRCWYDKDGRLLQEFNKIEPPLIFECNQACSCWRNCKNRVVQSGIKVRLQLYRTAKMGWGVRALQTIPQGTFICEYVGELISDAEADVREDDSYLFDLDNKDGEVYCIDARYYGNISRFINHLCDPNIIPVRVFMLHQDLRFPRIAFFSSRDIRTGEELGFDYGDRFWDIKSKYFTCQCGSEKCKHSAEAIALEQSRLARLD
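Signal arises when biotinylated H3K9 peptide, once monomethylated, bridges streptavidin donor and antibody-captured acceptor beads. Enzyme at 20 nM was preincubated 15 min with test compounds; peptide 500 nM and SAM 20 uM then reacted for 2 h.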
BAZ2B block: inhibitors of human BAZ2B bromodomain. Q9UIF8. AlphaScreen BAZ2B-H3K14Ac peptide displacement. Potency, µM (series often up to 114 µM), inactives show at the top dose activity change, negative = inhibition, usual class: inhibitors. actives 4.4% (n = 360,000). AID 504333; further: on the % scale 0 is the no-effect control and ±100 the full control effect; nearly all actives have a fitted effect of over 60% in size
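BAZ2B 50 nM plus b-H3(5-23)K14Ac 50 nM, PBS pH 7.4/0.01% Tween-20, 30 min RT; compound added (max 110 uM), 30 min RT; streptavidin donor/Ni-chelate acceptor beads 10 ug/mL final, 20 min dark; AlphaScreen read.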
Numbers without * were called inactive; ? = inconclusive; / = not tested or not shown; ! = not confirmed by another sample; [ ] = dose if it differs, or a comment. The call rests on the fitted dose curve; in most records, active means well fitted curve in the direction sought with a large enough effect; inconclusive means small, poorly fitted or top-dose-only effect, or another doubt; inactive means no such curve, though single readings can be large; an effect the other way counts as inactive or inconclusive. Potency means the concentration at half of the fitted maximal effect.

SMILES | HP1b binding inh | GLS inh | JMJD2A Tudor | G9a block | BAZ2B block
CCCCC1C(=O)NC(=S)NC1=O | / | / | / | 4.5µM* | -26%
O=C(c1ccc(N2CC3CC(C2)c2cccc(=O)n2C3)c([N+](=O)[O-])c1)N1CCCC1 (centres undefined) | 32% | -5% | -8% | 2%[12.7 µM] | -14%
C[C@@H]1O[C@H](C[N+](C)(C)C)CS1 | / | / | / | 2µM* | /
O=C(Cc1ccc(Cl)c(Cl)c1)N1CCCCC1CN1CCCC1 (centres undefined) | / | / | / | 27µM* | /
CN(Cc1cccc(-c2ccncc2)c1)C(=O)Oc1ccccc1Cc1ccccc1 | / | 4% | / | / | /
COc1ccc(/C=C/C(=O)NC(=S)N2C[C@H]3C[C@H](C2)c2cccc(=O)n2C3)cc1 | 21% | 10% | -17% | ? | -1%
C[C@H](N)CN1CCc2ccc(Br)cc21 | 13% | 20% | -25% | 45µM* | /
C[N+]1(C)[C@@H]2CC[C@H]1CC(OC(=O)[C@@H](CO)c1ccccc1)C2 (some centres undefined) | -9% | -27% | ? | 7.9µM*! | -16%
O=C(/C=C/c1ccc(Cl)cc1)NC(=S)N1C[C@H]2C[C@H](C1)c1cccc(=O)n1C2 | 5% | 4% | -21% | 18µM* | -34%
NNc1n[nH]c(=S)n1N | 53% | 12% | -10% | 25µM* | ?
Cc1cc(C)cc(C(=O)OC2CC3CCC(C2)N3C)c1 (centres undefined) | / | 1% | / | ? | /
O=C(/C=C/c1ccc(Br)cc1)NC(=S)N1C[C@H]2C[C@H](C1)c1cccc(=O)n1C2 | 11% | 2% | -31% | 50µM* | -11%
NC(=NCc1ccc(Cl)cc1)SCCCc1cnc[nH]1 | / | / | / | 46%[59 µM] | /
CC(C)COC(=O)N1Cc2ccccc2-n2nncc2C1 | / | 3% | / | / | /
NC(N)=NC(=O)c1nc(Cl)c(N)nc1N | 46% | -5% | -3% | 34µM*! | 6%
NC(=O)CNC(=O)[C@H](Cc1ccccc1)NC(=O)[C@H](CCCN=C(N)N)NC(=O)[C@@H](N)Cc1ccc(O)cc1 | / | / | / | 37%[59 µM] | /
CCCN(CCC)C(=O)Cc1c(-c2ccc(Cl)cc2)nc2ccc(Cl)cn12 | / | -14% | / | / | /
COc1ccc(C(=O)NC(=S)N2C[C@H]3C[C@H](C2)c2cccc(=O)n2C3)cc1 | 15% | 26% | -22% | 25µM* | -7%
Cc1cc(C)cc(NC(=O)CN2C(=O)CN=C(c3ccccc3)c3cc(Cl)ccc32)c1 | 13% | 0% | -29% | ? | -13%
CC1CCCN(CC(=O)N2CCCc3ccccc32)C1 (centres undefined) | 24% | -7% | 1% | -1%[59 µM] | 13%
CCOc1ccc(-c2nc3ccc(-c4nc5ccc(N6CCN(C)CC6)cc5[nH]4)cc3[nH]2)cc1 | / | / | / | 13µM* | /
NNc1ccccc1 | / | -20% | / | 31%[59 µM] | /
COc1cccc(-n2c(O)c(C=NCCN3CCOCC3)c(=O)[nH]c2=O)c1 | 63% | -3% | -11% | 45µM* | 8%
CCCCOc1ccc(C(C)=O)cc1Cc1c(O)[nH]c(=S)[nH]c1=O | 6% | 2% | -30% | -7%[0.501 µM] | -3%
CC(C)C(OC(=O)c1ccco1)C(=O)NCc1ccco1 (centres undefined) | ? | 11% | 79µM* | 0%[59 µM] | -5%
SMILES | HP1b binding inh | GLS inh | JMJD2A Tudor | G9a block | BAZ2B block
Cc1ncoc1C(=O)NCC1=C(c2ccc(S(C)(=O)=O)cc2)C[C@@H]2CC[C@H]1N2CCOc1ccccc1 | / | 0% | / | / | /
O=C(c1ccco1)N1CCC[C@@]2(CCN(Cc3ccncc3)C2)C1 | / | / | / | 7%[12.7 µM] | /
C/C=C(\CC)C(=O)NC(N)=O | / | -5% | / | / | /
CCCc1[nH]nc2c1C1(C(=O)N(CC(N)=O)c3ccccc31)C(C(=O)OC)=C(N)O2 (centres undefined) | 54% | 5% | 20% | -14% | -23%
COc1ccc(OCC#CCN2CCC(C)CC2)cc1 | 35µM* | 0% | -32% | 8.9µM* | 28µM*
C#CCN1CC(=O)N(COC(=O)[C@@H]2[C@@H](C=C(C)C)C2(C)C)C1=O | / | 0% | / | 35%[59 µM] | /
C=C(C)[C@@H]1[C@H]2OC(=O)[C@H]1[C@]1(O)C[C@H]3O[C@]34C(=O)O[C@H]2[C@]14C | 19% | -4% | -19% | / | /
CC(=O)C1CCC2C3CCC4CC(O)CCC4(C)C3CC(O)C12C (centres undefined) | / | / | / | -45%[2.33 µM] | /
CCOC(C(=O)OCCC[N+](C)(CC)CC)(c1ccccc1)c1ccccc1 | 15% | -4% | -4% | -4%[59 µM] | -20%
Cc1ncc(C[n+]2csc(CCOP(=O)(O)O)c2C)c(N)n1 | / | 3% | / | ? | /
Cc1c(OC(=O)N(C)C)ccc2c1O/C(=C\c1ccco1)C2=O | 10% | -1% | -17% | 32µM* | 56µM*
COc1ccccc1N1CCN(Cc2ccc3c(c2)OCO3)CC1 | ? | 3% | 20µM* | / | /
Cc1ccc(N2C(=O)NC(=O)/C(=C\C=C\c3ccco3)C2=O)cc1C | ? | 0% | ? | 10µM* | 45µM*
O=C1NC(=S)NC(=O)C1Cc1ccccc1O | 33% | 0% | 3% | / | /
CC(=O)O[C@H]1C[C@@H](O[C@@H]2[C@H](C)O[C@H](O[C@@H]3[C@H](C)O[C@H](O[C@@H]4CC[C@@]5(C)[C@@H](CC[C@]6(C)[C@]5(C)C[C@H](O)[C@]5(C)[C@@H](C7=CC(=O)OC7)CC[C@@]56O)C4)C[C@@H]3O)C[C@@H]2O)O[C@@H](C)[C@H]1O[C@H]1O[C@@H](CO)[C@@H](O)[C@@H](O)[C@@H]1O | / | / | / | 18%[21.5 µM] | /
CC1=Nc2ccccc2/C1=C/c1c(O)[nH]c(=O)[nH]c1=O | 8% | 0% | -14% | 79µM* | ?
CC(=O)OCC1=C(C(=O)[O-])N2C(=O)[C@@H](NC(=O)CCC[C@@H](N)C(=O)[O-])[C@H]2SC1.[Zn+2] | / | / | / | 14%[12.7 µM] | /
Cc1cc(C)c(-n2c(O)c(C=NCCN3CCOCC3)c(=O)[nH]c2=O)c(C)c1 | 57% | 0% | 2% | -5% | -2%
NC(N)=NCCC[C@@H](N)C(=O)O | / | / | / | 35%[59 µM] | /
Cn1c(O)c(/C=N/Nc2ccccc2)c(=O)n(C)c1=O | 18% | -11% | ? | 4µM* | -23%
Nc1ccc(N)cc1 | / | -25% | / | 13µM* | /
S=c1[nH]nc(-c2ccccc2)n1CC1CCCO1 (centres undefined) | 48% | 0% | 40µM* | ? | -1%
COc1cccc(CN2CCNCC2)c1 | 37% | 8% | -10% | 79µM* | -6%
S=c1[nH]nc(-c2ccccc2)n1C1C=CCCC1 (centres undefined) | 5% | ? | 3.2µM* | ? | -3%
COc1cccc(CNCCc2cccc(F)c2)c1OC | ? | -1% | 28µM* | -9%[0.501 µM] | 79µM*
SMILES | HP1b binding inh | GLS inh | JMJD2A Tudor | G9a block | BAZ2B block
CC(=NCCN1CCCCC1)c1c(O)n(Cc2ccccc2)c(=O)[nH]c1=O | 39% | -15% | -4% | 40µM* | 5%
C[N+]1(C)C2CC[C@H]1CC(OC(=O)C(CO)c1ccccc1)C2 (some centres undefined) | 40% | -9% | -4% | 1%[59 µM] | -4%
O=c1[nH]c2ccccc2n1C1CCN(CCCC(c2ccc(F)cc2)c2ccc(F)cc2)CC1 | ? | 7% | 40µM* | 26%[12.7 µM] | ?
C1=CC(Cc2cncs2)c2ccccc21 (centres undefined) | 32% | 2% | -11% | -11%[0.501 µM] | -5%
CN1C[C@H](CNC(=O)OCc2ccccc2)C[C@@H]2c3cccc4c3c(cn4C)C[C@H]21 | -1% | -7% | ? | 24µM*! | 45µM*
Cc1ccc(Cl)cc1NC(=O)N(Cc1ccc2c(c1)OCO2)C1CCN(Cc2ccccc2)CC1 | 7% | 6% | ? | ? | ?
Cc1ccc(C)c(S(=O)(=O)c2nnn3c2nc(N2CCN(C)CC2)c2sccc23)c1 | 41% | 6% | -29% | 5%[59 µM] | ?
